D3 ag = activates the human D3 dopamine receptor | P35462 | D3R DiscoveRx beta-arrestin cells, luminescence, 90 min | max activation, % | 0.58% of 410,000 active; in the data active = max activation above about 30%; also: 0% is about no effect
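Agonist mode: compounds and dopamine controls were applied to plated cells for 90 min at 37 degrees C after an overnight attachment at 1500 cells/well. Luminescent read-out followed 30 - 60 minutes at room temperature with DiscoveRx detection reagent.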
D3 antag = antagonists of human D3 dopamine receptor; 2.5% of 360,000 active; max response, negative = inhibition, %; AID 652054; P35462; D3R cells, DiscoveRx beta-arrestin luminescence, antagonist mode; stronger effect = lower value; in the data active = max response below about -50%; inconclusive = no clear call, values can overlap the other calls; also: % is scaled to controls: 0 for no effect and ±100 for the full control effect
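Cells expressing the human receptor were seeded at 1500 cells/well, incubated overnight at 37 degrees C in 5% CO2, then exposed to library compounds with dopamine controls for 90 minutes at 37 degrees C before luminescent detection.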
B2AR arrestin = recruits beta-arrestin to the human beta2-adrenergic receptor; P07550; Potency, µM (top dose mostly 46.1 µM), without a hit: at the highest dose activation, usual class: activators; beta-arrestin recruitment to beta2AR, cell-based reporter; 0.02% of 330,000 active; AID 492947;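 also: potency is read from the fitted curve at half-maximal effect; 0% = DMSO controls and full agonism = EC100 isoproterenol or metaproterenol; nearly all actives have a fitted effect of over 65% in size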
Target sequence (P07550 whole entry, looked up): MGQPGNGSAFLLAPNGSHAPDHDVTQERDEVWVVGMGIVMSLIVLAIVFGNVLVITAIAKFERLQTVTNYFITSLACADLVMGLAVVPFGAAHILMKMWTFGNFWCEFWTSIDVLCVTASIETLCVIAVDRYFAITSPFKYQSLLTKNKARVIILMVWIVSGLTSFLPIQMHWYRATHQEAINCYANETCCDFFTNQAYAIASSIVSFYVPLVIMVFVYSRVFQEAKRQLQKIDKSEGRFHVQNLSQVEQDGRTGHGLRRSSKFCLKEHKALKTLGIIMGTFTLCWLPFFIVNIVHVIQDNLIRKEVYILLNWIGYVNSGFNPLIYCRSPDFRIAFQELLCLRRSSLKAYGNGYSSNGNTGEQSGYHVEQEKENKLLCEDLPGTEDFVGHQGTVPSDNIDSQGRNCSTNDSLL
PTHR1 ag = PTHR1 (human) receptor agonism; Q03431; HEK293 GP2 PTHR1 cells, GloSensor cAMP luminescence, 1 h; Potency, µM (series often up to 115 µM), for inactives: top-dose activation, usual class: activators; 0.075% of 410,000 active; AID 743266; also: potency is read from the fitted curve at half-maximal effect; nearly all actives have a fitted effect of over 55% in size
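HEK-293-derived GP2 cells expressing PTHR1 and a GloSensor cAMP reporter, 3,000/well, plated overnight, given luciferin plus IBMX (each 0.5 mM as added) for 1 h at 37 °C, then compound for 1 h at 37 °C. Luminescence was read after 15 min at room temperature.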
RGS4 inh = human RGS4 inhibition; Transcreener GDP fluorescence polarization, RGS4-accelerated GTP hydrolysis; Potency, µM (titrated, usually from 114 µM), for the others: at the top dose activity change, negative = inhibition, hits mostly inhibitors; 0.039% of 390,000 active; also: potency is read from the fitted curve at half-maximal effect; % is scaled to controls: 0 for no effect and ±100 for the full control effect; nearly all actives have a fitted effect of over 75% in size
Target sequence (P49798 whole entry, looked up): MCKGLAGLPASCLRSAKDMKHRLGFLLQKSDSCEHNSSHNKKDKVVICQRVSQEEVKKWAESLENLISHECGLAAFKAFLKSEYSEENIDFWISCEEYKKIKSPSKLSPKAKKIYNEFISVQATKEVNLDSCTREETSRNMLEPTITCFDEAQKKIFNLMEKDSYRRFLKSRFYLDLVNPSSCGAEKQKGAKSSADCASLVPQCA
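MLSMR compounds (23 nl, pin-transferred) preincubated 10 min at room temperature with a 500nM (2x) first reagent, then RGS4 at 900nM (2x) plus Transcreener GDP mix added; fluorescence polarization (620/688 nm) read before and after 90 min at 30 °C.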
BRCA1 expr act = activators of BRCA1 expression; MCF7-BRCA1-FFLuc reporter, luminescence, 48 h; response scale: scaled: vehicle 0%, 10 µM genistein 100%; Potency, µM (top dose mostly 46.1 µM), for the others: at the highest dose activation, actives largely listed as activators; 1.1% of 380,000 active; AID 624202; also: potency is read from the fitted curve at half-maximal effect; nearly all actives have a fitted effect of over 80% in size
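48 h compound treatment of MCF7-BRCA1-FFLuc cells (phenol-red free MEM, 37 °C), then 15 min with luciferase substrate and luminescence imaging.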
* marks the source's active call; other numbers are inactive results; i = inactive; ? = inconclusive; / = not tested or not shown; ! = a repeat was not active; [ ] = remark or other dose. The list is not random: actives were taken first. Their share in the collection is about 3.7%. Unless noted, calls follow the shape of the dose curve; as a rule, active = well fitted curve in the direction sought with a large enough effect; inconclusive = small, poorly fitted or top-dose-only effect, or another doubt; inactive = no such curve, though single readings can be large; an effect the other way counts as inactive or inconclusive.

SMILES | D3 ag | D3 antag | B2AR arrestin | PTHR1 ag | RGS4 inh | BRCA1 expr act
CC(C)(C)OC(=O)CNC(=O)c1[nH]cnc1C(=O)NCCCCCN | 1 | 7 | 0% | i | 11% | 1%
Cc1cc(F)ccc1-c1cc(C(=O)NCc2ccccc2)[nH]n1 | -20 | -89* | / | -3% | / | 12%
Cc1cc(F)ccc1C(O)c1ncc(-c2ccc(Oc3ccccc3)cc2)[nH]1 (stereo not given) | 10 | 3 | / | -13% | / | -15%
COc1ccc(OC)c(C(=O)N(C[C@H]2CC[C@@H]([C@@H]3CC[C@H](CO)O3)O2)C(C(=O)NC(C)(C)C)c2ccc(-c3ccccc3)cc2)c1 (stereo not given in full) | -18 | -4 | 10% | 7% | 13% | -15%
O=C1C=C(c2ccc(F)cc2OCc2ccccc2)C[C@@H](c2ccc(F)cc2)C1 | 42* | -15 | 0% | -68% | -4% | 0%
CCCN1CCN(CCNC(=O)Nc2ccccc2OCC)CC1 | -3 | / | / | -27% | -6% | -8%
Nc1ccc(CSc2ccc(Cl)cc2)c(Cl)c1 | -10 | 7 | / | -20% | 0% | 1.8µM*
CCN1CCN(C(=S)c2ccc(Cl)c(Cl)c2)CC1 | -5 | -51* | 0% | -6%[57.5 µM] | ? | 4%
COc1ccc(CN2CCN(C3CCC3)CC2CCO)c(F)c1 (stereo not given) | -12 | -24 | 0% | -19% | 19% | -9%
CCN(CC)S(=O)(=O)c1ccc(-c2nnc(SCC(C)=O)o2)cc1 | -2 | -5 | 0% | i | 24% | 2%
O=C(CCCOc1ccc(Cl)cc1)N1CCCCCC1 | 3 | -15 | 0% | -33% | -31% | 71%
COc1cccc(C(=O)NCCS(=O)(=O)NC(C)CCc2ccccc2)c1 (stereo not given) | -4 | -11 | 0% | -21% | 12% | -13%
COc1ccc(NC(=O)C(=O)NNC(=O)c2cccs2)c(OC)c1 | -5 | -73* | 0% | i | 3% | 4%
CC(=O)N1/C(=C/c2ccc(N(C)C)cc2)C(=O)c2ccccc21 | -12 | -51* | 0% | -88% | ? | -65%
CCOc1ccccc1-c1ccc2nccn2c1 | 2 | 50 | / | i | / | -19%
COc1ccc(OC)c(NC(=O)CCN2CCN(c3ccccc3F)CC2)c1 | 64* | 2 | 1% | i | 3% | 3%
CN(C)CCCN(C(=O)c1ccc(C(=O)c2ccccc2)cc1)c1nc2cc3c(cc2s1)OCO3 | -12 | -55* | 0% | -29% | -17% | -35%
CC(CN(C)Cc1ccccc1)OC(=O)c1cccc(F)c1 (stereo not given) | -33 | -60* | -1% | i | -12% | 5%
O=C(CSc1nnc2n(C3CCCC3)c(=O)c3ccccc3n12)N1CCCCCC1 | 34* | 15 | 0% | -8%[57.5 µM] | 5% | -18%
COc1ccc(N2C(=O)CC(N3CCN(c4ccccc4OC)CC3)C2=O)cc1 (stereo not given) | -14 | 7 | 1% | -4% | -3% | -23%
COC(=O)c1c(NC(=O)CCCOc2ccccc2C)sc2c1CCC2 | -11 | / | / | -6% | -52% | /
COc1ccc(OCCn2c(=O)sc3ccccc32)cc1 | 7 | 4 | 0% | -34% | 0% | 10µM*
COc1ccc(C2c3ccc4ccccc4c3Oc3ncn(CCN(C)C)c(=N)c32)cc1 (stereo not given) | -11 | -16 | 0% | -9% | -13%[56.9 µM] | -34%
O=[N+]([O-])c1cccc(C=NNc2ccc3ccccc3n2)c1O | -13 | -54* | / | -28% | -19% | -80%
O=C(c1ccco1)N1CCN(Cc2ccc(Br)cc2)CC1 | 33* | -2 | 0% | -26% | 17% | -15%
SMILES | D3 ag | D3 antag | B2AR arrestin | PTHR1 ag | RGS4 inh | BRCA1 expr act
CCc1cc(=O)[nH]c(SCCC(F)=C(F)F)n1 | 0 | -11 | 0% | i | -31% | -18%
COc1ccc(Cl)cc1-c1cc(C(=O)Nc2ccc(F)cc2)[nH]n1 | -19 | -69* | / | 1% | / | -3%
CCOc1ccccc1NC(=O)Cn1cnc2sc(C)c(S(=O)(=O)N3CCC(C)CC3)c2c1=O | -11 | / | / | 0% | -17% | /
COc1ccc(Cn2c(C)nc3c(c2=O)c2nc4ccccc4nc2n3Cc2ccco2)cc1 | 5 | 6 | / | i | -41%[11.4 µM] | -83%
CCCCOc1ccc(OCCNC(=O)C2CCCN2C(=O)Nc2ccccc2)cc1 (stereo not given) | -13 | -4 | 0% | -2% | -16% | -12%
CC(=O)c1ccc(OC(=O)c2c(-c3ccccc3Cl)noc2C)cc1 | -12 | / | / | -13% | -4% | /
N#C/C(=C/c1ccc(Sc2nc3ccccc3[nH]2)o1)c1cccc(F)c1 | 2 | 6 | 0% | -20%[57.5 µM] | -17% | -67%
Clc1ccccc1OCCN1CCC(Cc2ccccc2)CC1 | -7 | -90* | 0% | -12% | 2% | -42%
CCCCn1nnnc1C(c1ccc(OC)cc1)N1CCN(C/C=C/c2ccccc2)CC1 (stereo not given) | -19 | -107* | / | -20% | / | -17%
CC(O)(c1ccccc1)c1nc(-c2cccc(C(=O)O)c2)cs1 (stereo not given) | -7 | -10 | / | -43% | / | 10µM*
CC(=O)n1nc(-c2ccco2)nc1SCc1ccccc1 | 2 | 3 | 1% | -26% | -18% | 11µM*
Cc1ccc([N+](=O)[O-])cc1NC(=O)CN1CCCCC1 | -3 | -78* | 0% | -20%[57.5 µM] | 19% | -20%
Cc1ccc(C(=O)NCC(c2cccs2)S(=O)(=O)c2ccccc2)cc1C (stereo not given) | -15 | / | / | -11% | 6% | /
CCCNC(=O)c1ccc2c(=O)c(O)c(C)[nH]c2c1 | 33* | 21 | 0% | i | 14% | 9%
Cc1ccc([C@H]2C[C@@H](n3cc(-c4ccc(F)cc4)nn3)[C@H](O)CN2C(=O)c2cccs2)cc1 | -7 | -14 | / | i | / | 0%
CC(=O)N[C@@H](CC(=O)N[C@@H](CCC(=O)O)C(=O)O)C(=O)O | -6 | / | / | / | / | /
COc1cc(C(=O)NC2CCN(CC(=O)NC3CCCCC3)CC2)cc(OC)c1OC | -6 | 6 | 0% | 1% | -21% | 0%
Oc1cccc(C=Nc2cccc3ccccc23)c1O | 0 | -75* | 0% | i | ? | -87%
CC(NC(=O)COC(=O)COc1ccc(C(=O)c2ccccc2)cc1)c1ccccc1 (stereo not given) | -6 | -11 | 0% | -16% | 0% | -6%
CCOc1ccc2nc(N3CCC(C(=O)Nc4ccccc4CC)CC3)sc2c1 | 3 | / | / | -63% | 7% | /
O=C(c1ccncc1)c1ccc(NC(=O)c2cccs2)cc1 | -1 | 4 | 0% | -6% | 10% | 2%
Cc1ccc(NC(=O)c2c(C(=O)Nc3ccccc3)sc3nc(C)cc(=O)n23)c(C)c1 | 3 | / | / | -43% | 8% | /

Bioassay records (PubChem)
